This is an account of results in PubChem BioAssay AID540351 (The Scripps Research Institute Molecular Screening Center, 2011).

A number with no mark means an inactive call. The rule behind the calls is not given here.

The experiment has as its system Phorbol Ester. Description: off-target receptor, channel and CYP panel, profiling panel, selectivity assay for S1P3 agonist project, biochemical, Ricerca HitProfilingScreen, CYP450 (AID 540351). Particulars: Ricerca receptor/enzyme binding panel plus CYP450, at 30 µM, hits give high values.

As usually defined, the inhibition is the relative decrease from the control value, in per cent. For the compound `O=C(c1cc(C2CC2)on1)N(C1CCCCC1)C1CCCCC1`, the inhibition is -19%.
